The record followed here is PubChem BioAssay (Tox21).

Structures are written as SMILES. Several values for one entry are separate records, joined by “and”; a condition that tells them apart may be missing. Equal entries are not always repeated. Some structures have more than one record in an assay (separate samples or runs), and their calls can disagree. Activity calls are given as the source filed them. Unless noted, the call rests on the fitted dose curve; in most records, active means well fitted curve in the direction sought with a large enough effect in the repeat runs; inconclusive means weak or mixed curves; inactive means no such curve, though single readings can be large; an effect the other way counts as inactive or inconclusive.

A short description of assay [1]: qHTS assay to identify small molecule antagonists of the glucocorticoid receptor (GR) signaling pathway - cell viability counter screen (AID 720693; further: nearly all actives have a fitted effect of over 55% in size; further: potency means the concentration at half of the fitted maximal effect). (In qHTS, concentration-response curves come from the screen itself.)
Assay [2] in a line: qHTS assay for identifying genotoxic compounds that show differential cytotoxicity against isogenic chicken DT40 cell lines with known DNA damage response pathways - wild type cell line (AID 743012). Further: nearly all actives have a fitted effect of over 60% in size. Further: potency means the concentration at half of the fitted maximal effect. The method, boiled down: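 Parental DNA repair-proficient DT40 cells, 300 per well, were pre-incubated ~0.5 h at 37 C/5% CO2, pin-dosed with compounds in DMSO, then incubated 40 h. Viability was read as CellTiter-Glo luminescence after 30 min at room temperature.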

Assay [3] can be described thus: qHTS assay for identifying genotoxic compounds that show differential cytotoxicity against isogenic chicken DT40 cell lines with known DNA damage response pathways - Rev3 mutant cell line (AID 743014). Further: nearly all actives have a fitted effect of over 55% in size. Further: potency means the concentration at half of the fitted maximal effect.
Assay [4] can be described thus: qHTS assay for identifying genotoxic compounds that show differential cytotoxicity against isogenic chicken DT40 cell lines with known DNA damage response pathways - Rad54/Ku70 mutant cell line (AID 743015). Further: nearly all actives have a fitted effect of over 60% in size. Further: potency means the concentration at half of the fitted maximal effect.
Assay [5] is described as follows: qHTS assay to identify small molecule antagonists of the androgen receptor (AR) signaling pathway - cell viability counter screen (AID 743033; further: nearly all actives have a fitted effect of over 45% in size; further: potency means the concentration at half of the fitted maximal effect).
Assay [6] can be described thus: qHTS assay to identify small molecule antagonists of the androgen receptor (AR) signaling pathway using the MDA cell line - cell viability counter screen (AID 743041; further: nearly all actives have a fitted effect of over 45% in size; further: potency means the concentration at half of the fitted maximal effect). The method, boiled down:
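Same-well cytotoxicity was assessed by CellTiter-Fluor in MDA-kb2 AR-luc cells after 16 h of compound treatment under R1881 agonism.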

Assay [7] is described as follows: qHTS assay to identify small molecule antagonists of the thyroid receptor (TR) signaling pathway - cell viability counter screen (AID 743064). Further: nearly all actives have a fitted effect of over 50% in size. Further: potency means the concentration at half of the fitted maximal effect. Put shortly: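 Viability of T3-stimulated (1 nM final) GH3.TRE-Luc cells is measured by CellTiter-Fluor fluorescence after 23.5 h compound exposure at 37 °C plus 30 min reagent incubation.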
The test system of assay [8] is thyroid hormone receptor (rat, GH3 cells). Briefly: qHTS assay to identify small molecule agonists of the thyroid receptor (TR) signaling pathway (AID 743066; calls by dose curve).
Assay [9] can be described thus: qHTS assay to identify small molecule antagonists of the estrogen receptor alpha (ER-alpha) signaling pathway - cell viability counter screen (AID 743074; calls by dose curve;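 further: HEK293 cells carrying ER-alpha-UAS-bla reporter stimulated with 17beta-estradiol; nearly all actives have a fitted effect of over 45% in size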; further: potency means the concentration at half of the fitted maximal effect).
The nature of assay [10]: qHTS assay to identify small molecule antagonists of the estrogen receptor alpha (ER-alpha) signaling pathway using the BG1 cell line - cell viability counter screen (AID 743081).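 Further: compound given together with 17beta-estradiol as the ER stimulus; nearly all actives have a fitted effect of over 45% in size.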 Further: potency means the concentration at half of the fitted maximal effect.
Assay [11] in a line: qHTS assay to identify small molecule antagonists of the thyroid receptor (TR) signaling pathway (AID 743065). Further: nearly all actives have a fitted effect of over 55% in size. Further: potency means the concentration at half of the fitted maximal effect. The method, boiled down:
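GH3.TRE-Luc rat pituitary cells (two TREs driving luciferase) were dosed with compound, then stimulated with 1 nM T3 (final) for 23.5 h at 37 C. ONE-Glo luminescence was the read-out, with CellTiter-Fluor fluorescence as the cytotoxicity counter-screen.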

For assay [12], the target named is Estrogen receptor (Homo sapiens) (UniProt P03372). Briefly: qHTS assay to identify small molecule antagonists of the estrogen receptor alpha (ER-alpha) signaling pathway (AID 743069; active means well fitted curve in the direction sought with a large enough effect in the signal ratio in the repeat runs, not every such curve was filed as active; inconclusive means weak or mixed curves, or effect the other way; inactive means no such curve, though single readings can be large or run the other way; the % refers to the signal ratio; further: potency means the concentration at half of the fitted maximal effect). Put shortly:
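Reporter cells (ER-alpha-bla, HEK293 background) are conditioned overnight in stripped-serum medium (2% charcoal-stripped FBS). Compound and 17beta-estradiol exposure runs 18 hr at 37C, 5% CO2.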

A short description of assay [13]: qHTS assay to identify small molecule antagonists of the estrogen receptor alpha (ER-alpha) signaling pathway using the BG1 cell line (AID 743080; calls by dose curve;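 further: BG1 cells stimulated with 17beta-estradiol alongside compound; nearly all actives have a fitted effect of over 25% in size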; further: potency means the concentration at half of the fitted maximal effect). Put shortly:
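Seeding, 24 h rest, compound transfer from DMSO, 17beta-estradiol addition, 21.5 h incubation, CellTiter-Fluor (30 min, 37 C), then ONE-Glo (30 min, room temperature): this sequence was run on BG1-Luc-4E2 reporter cells.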

In a further assay the target is Aromatase (Homo sapiens) (UniProt P11511). Briefly: qHTS assay to identify aromatase inhibitors (AID 743083). Further: nearly all actives have a fitted effect of over 55% in size. Further: potency means the concentration at half of the fitted maximal effect.
Assay [14] concerns the target Androgen receptor (Homo sapiens) (UniProt P10275). Briefly: qHTS assay to identify small molecule antagonists of the androgen receptor (AR) signaling pathway using the MDA cell line (AID 743042; further: nearly all actives have a fitted effect of over 55% in size; further: potency means the concentration at half of the fitted maximal effect). Put shortly: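 MDA-kb2 breast carcinoma cells carrying MMTV-luciferase (AR/GR responsive) were co-treated with compounds and the agonist R1881 for 16 h at 37C. Inhibition read as ONE-Glo luminescence; CellTiter-Fluor fluorescence measured in parallel for cytotoxicity.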

In assay [15] the target is Estrogen receptor (Homo sapiens) (UniProt P03372). Briefly: qHTS assay to identify small molecule agonists of the estrogen receptor alpha (ER-alpha) signaling pathway (AID 743075; calls by dose curve; further: potency means the concentration at half of the fitted maximal effect).
Assay [16] has as its target Androgen receptor (Homo sapiens) (UniProt P10275). Briefly: qHTS assay to identify small molecule agonists of the androgen receptor (AR) signaling pathway (AID 743036; active means well fitted activation curve with a large enough effect in the signal ratio in the repeat runs, with a control signal flat, not every such curve was filed as active; inconclusive means weak or mixed curves, or effect the other way; inactive means no such curve, though single readings can be large or run the other way; the % refers to the signal ratio). Put shortly:
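Screening used 2,000 AR-bla HEK293 cells per well, treated 16 h at 37C with test compounds in DMSO alongside positive and DMSO-only controls; beta-lactamase activity was then read by LiveBLAzer B/G FRET fluorescence after 2 h at room temperature.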

Assay [17] shares this target. Briefly: qHTS assay to identify small molecule agonists of the androgen receptor (AR) signaling pathway using the MDA cell line (AID 743040; further: nearly all actives have a fitted effect of over 20% in size). Put shortly:
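Human breast carcinoma MDA-kb2 reporter cells (MMTV-luc, AR/GR elements) were treated for 16 h at 37C in 0% CO2 following a 5 h settling period. Signal was quantified by ONE-Glo luminescence.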

Assay [18] has as its target Estrogen receptor (Homo sapiens) (UniProt P03372). Briefly: qHTS assay to identify small molecule agonists of the estrogen receptor alpha (ER-alpha) signaling pathway using the BG1 cell line (AID 743079). Further: potency means the concentration at half of the fitted maximal effect; nearly all actives have a fitted effect of over 20% in size.
Assay [19] deals with Androgen receptor (Homo sapiens) (UniProt P10275). Briefly: qHTS assay to identify small molecule antagonists of the androgen receptor (AR) signaling pathway (AID 743035; active means well fitted inhibition curve with a large enough effect in the signal ratio in the repeat runs, not every such curve was filed as active; inconclusive means weak or mixed curves, or effect the other way; inactive means no such curve, though single readings can be large or run the other way; the % refers to the signal ratio; further: potency means the concentration at half of the fitted maximal effect). The method, boiled down: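 HEK293 cells stably carrying a UAS-driven beta-lactamase reporter (AR-UAS-bla GripTite) were plated for 4 h at 37C, then given compound and the agonist R1881 and incubated 16 h. Reporter activity was read by LiveBLAzer B/G FRET fluorescence after 2 h at room temperature.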
Sequence of Androgen receptor (Homo sapiens) (P10275 whole entry, looked up): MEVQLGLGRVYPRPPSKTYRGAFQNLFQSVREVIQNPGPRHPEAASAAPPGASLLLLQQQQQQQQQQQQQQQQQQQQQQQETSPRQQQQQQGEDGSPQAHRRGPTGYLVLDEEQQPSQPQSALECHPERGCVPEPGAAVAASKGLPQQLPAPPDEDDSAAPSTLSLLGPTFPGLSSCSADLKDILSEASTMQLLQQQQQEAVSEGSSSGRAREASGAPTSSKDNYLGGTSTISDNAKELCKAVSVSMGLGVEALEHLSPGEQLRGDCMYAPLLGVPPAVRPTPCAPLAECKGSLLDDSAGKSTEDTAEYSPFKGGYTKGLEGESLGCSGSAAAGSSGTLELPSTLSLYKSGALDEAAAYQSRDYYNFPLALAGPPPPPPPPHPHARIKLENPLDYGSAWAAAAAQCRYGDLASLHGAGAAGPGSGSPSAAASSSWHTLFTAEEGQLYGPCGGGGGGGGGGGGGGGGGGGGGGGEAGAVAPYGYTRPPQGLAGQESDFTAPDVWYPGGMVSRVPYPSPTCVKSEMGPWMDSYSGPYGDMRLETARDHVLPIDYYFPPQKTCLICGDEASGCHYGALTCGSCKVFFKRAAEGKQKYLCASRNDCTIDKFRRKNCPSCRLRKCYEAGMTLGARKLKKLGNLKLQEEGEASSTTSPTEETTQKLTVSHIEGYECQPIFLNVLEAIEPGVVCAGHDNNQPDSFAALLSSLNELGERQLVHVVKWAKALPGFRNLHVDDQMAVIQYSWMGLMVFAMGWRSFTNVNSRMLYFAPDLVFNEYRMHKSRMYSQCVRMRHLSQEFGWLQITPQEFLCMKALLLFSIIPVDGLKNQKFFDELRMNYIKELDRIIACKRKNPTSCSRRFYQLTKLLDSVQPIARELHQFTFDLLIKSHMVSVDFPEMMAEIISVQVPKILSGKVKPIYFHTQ

Sequence of Aromatase (Homo sapiens) (P11511 whole entry, looked up): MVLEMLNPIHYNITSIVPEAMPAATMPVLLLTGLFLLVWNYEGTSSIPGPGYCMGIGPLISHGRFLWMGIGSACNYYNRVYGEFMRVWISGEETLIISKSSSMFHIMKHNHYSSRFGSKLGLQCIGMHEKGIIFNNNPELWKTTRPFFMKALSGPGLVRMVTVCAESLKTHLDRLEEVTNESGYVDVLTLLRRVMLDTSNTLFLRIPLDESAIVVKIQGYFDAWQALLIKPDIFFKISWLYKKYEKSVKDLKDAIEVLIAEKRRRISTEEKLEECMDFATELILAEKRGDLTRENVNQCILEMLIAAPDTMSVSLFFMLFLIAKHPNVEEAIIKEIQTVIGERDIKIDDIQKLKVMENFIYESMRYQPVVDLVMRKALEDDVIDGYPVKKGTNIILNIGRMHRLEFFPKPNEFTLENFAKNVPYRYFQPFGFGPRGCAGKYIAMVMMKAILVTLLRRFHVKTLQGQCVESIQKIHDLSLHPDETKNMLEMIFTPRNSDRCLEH
Sequence of Estrogen receptor (Homo sapiens) (P03372 whole entry, looked up): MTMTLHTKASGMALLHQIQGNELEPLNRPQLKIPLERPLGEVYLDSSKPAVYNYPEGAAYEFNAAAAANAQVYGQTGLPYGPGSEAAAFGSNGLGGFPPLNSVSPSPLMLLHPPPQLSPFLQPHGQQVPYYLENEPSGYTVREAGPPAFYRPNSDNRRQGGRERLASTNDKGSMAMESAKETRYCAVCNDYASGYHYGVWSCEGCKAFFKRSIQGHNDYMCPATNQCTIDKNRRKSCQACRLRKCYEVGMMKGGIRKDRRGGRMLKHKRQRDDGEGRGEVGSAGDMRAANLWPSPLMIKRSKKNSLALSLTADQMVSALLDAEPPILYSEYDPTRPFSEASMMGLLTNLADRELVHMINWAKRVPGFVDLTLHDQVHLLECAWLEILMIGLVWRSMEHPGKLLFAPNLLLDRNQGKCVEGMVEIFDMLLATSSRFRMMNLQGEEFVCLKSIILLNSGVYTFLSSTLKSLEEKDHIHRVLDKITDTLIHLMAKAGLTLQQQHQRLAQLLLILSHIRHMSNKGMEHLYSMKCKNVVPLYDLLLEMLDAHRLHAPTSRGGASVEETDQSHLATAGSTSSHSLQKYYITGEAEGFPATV

For `CCOP(=S)(OCC)OC(Cl)C(Cl)(Cl)Cl` (configuration not stated), the Potency result in [1], in assay [2], in assay [3], in assay [4], in assay [5] and in [6] was “inactive” in each case. Also, the Potency result in assay [7], in assay [9] and in [10] was “inactive” throughout. The compound was called inactive in [8].
On to `CCCCCCCCCCCCCC[P+](CCCCCC)(CCCCCC)CCCCCC` (tested in a mixture with another compound), for which the Potency was 2.75 µM (active) in [1]; 3.44 µM (active) in assay [2]; 3.86 µM (active) in assay [3]; 3.06 µM (active) in assay [4]; 1.95 µM (active) in assay [5]; 4.33 µM (active) in [6]. For the same compound, the Potency in assay [7] is 2.43 µM (active); in assay [11], 1.54 µM (active); in assay [12], 0.246 µM [inconclusive] (active); in assay [9], 7.76 µM (active); in assay [13] it was 2.73 µM (active); in [10] it was 9.69 µM (active). Also, the Potency with Aromatase (Homo sapiens) was 3.06 µM (active).
As for `C[C@@H]1CC[C@@]2(OC1)O[C@H]1[C@@H](O)[C@H]3[C@@H]4CC[C@H]5C[C@@H](O[C@@H]6O[C@H](CO)[C@H](O[C@@H]7O[C@H](CO)[C@@H](O)[C@H](O[C@@H]8OC[C@@H](O)[C@H](O)[C@H]8O)[C@H]7O[C@@H]7O[C@H](CO)[C@@H](O)[C@H](O[C@@H]8O[C@H](CO)[C@@H](O)[C@H](O)[C@H]8O)[C@H]7O)[C@H](O)[C@H]6O)[C@H](O)C[C@]5(C)[C@H]4CC[C@]3(C)[C@H]1[C@@H]2C`, the Potency in assay [1] was 16.4 µM (active); in assay [2], 16.3 µM (active); in assay [3], 4.09 µM (active); in [4] it was 2.05 µM (active); in assay [5] it was 2.32 µM (active); in assay [6] it was 25.8 µM (active). Besides, the Potency was 8.17 µM (active) in [14]; 2.05 µM (active) in [7]; 2.58 µM (active) in assay [11]; 10.4 µM (active) in assay [9]; 41.3 µM [inconclusive] (active) in assay [15]; 64.9 µM (active) in assay [10]. In addition, the Potency with Aromatase (Homo sapiens) was 9.16 µM (active). In assay [8], the compound was classed as inactive.
Regarding `CC1(C)C(/C=C(\Cl)C(F)(F)F)C1C(=O)OC(C#N)c1cccc(Oc2ccccc2)c1` (configuration not stated), the Potency result in [1], in [2], in [3], in assay [4], in assay [5] and in assay [6] was “inactive” throughout. For the same compound, the Potency entry (in assay [7]; in assay [11]; in assay [9]; in assay [10]; with Aromatase (Homo sapiens)) was “inactive” in each case. Moreover, the result in [8] was inactive.
For `O=[N+]([O-])c1cc(C(F)(F)F)c(Cl)c([N+](=O)[O-])c1Cl`, the Potency was 12.3 µM (active) in [1]; 0.386 µM (active) in assay [2]; 0.486 µM (active) in assay [3]; 0.386 µM (active) in assay [4]; 21.9 µM (active) in [5]; 54.5 µM (active) in assay [6]. For the same compound, the Potency was 0.611 µM (active) in assay [7]; 0.386 µM (active) in assay [11]; 54.9 µM (active) in assay [9]; 61.1 µM (active) in assay [10]; 1.22 µM (active) with Aromatase (Homo sapiens).
Consider `Clc1ccc(C(Cl)(Cl)Cl)c(Cl)c1`, for which the Potency result in assay [1], in [2], in assay [3], in assay [4], in [5] and in assay [6] was “inactive” in each case. For the same compound, the Potency entry in [7], in assay [11], in assay [9] and in [10] was “inactive” each time. Also, the result in assay [8] was inactive.
For `CC(=O)O[C@H]1CC[C@@]2(C)C(=CC[C@@H]3[C@@H]2CC[C@]2(C)C(=O)CC[C@@H]32)C1`, the Potency entry in [1], in assay [2], in assay [3], in assay [4], in assay [5] and in [16] was “inactive” each time. Further, the Potency result in assay [17], in [6], in assay [14], in assay [7], in [11] and in assay [9] was “inactive” throughout. Further, the Potency result (in [13]; in [10]; in the assay with Aromatase (Homo sapiens)) was “inactive” in each case. For the same compound, the result in assay [8] was inactive. For the same compound, the Potency in assay [15] was 811 nM [inconclusive] (active) and 490 nM [inconclusive] (active); in assay [18], 320 nM (active) and 86.3 nM (active).
With `CC(C)(C)OO`, the Potency entry in [1], in [2], in [3], in assay [4], in [5] and in assay [19] was “inactive” each time. Also, the Potency entry in assay [16], in assay [6], in assay [14], in assay [7], in assay [11] and in [9] was “inactive” each time. Further, the Potency result (in [10]; in the assay with Aromatase (Homo sapiens)) was “inactive” in each case. Also, the call in assay [8] was inactive.
Take `C[C@@H]1O[C@@H](O[C@H]2C[C@@H](O)[C@]3(CO)[C@H]4[C@H](O)C[C@]5(C)[C@@H](C6=CC(=O)OC6)CC[C@]5(O)[C@@H]4CC[C@]3(O)C2)[C@H](O)[C@H](O)[C@H]1O`: the Potency is 379 nM (active) and 213 nM (active) and 58.5 nM (active) in assay [1]; 2.11 µM (active) and 1.88 µM (active) and 1.3 µM (active) in [2]; 2.11 µM (active) and 1.88 µM (active) and 517 nM (active) in assay [3]; 1.88 µM (active) and 580 nM (active) in [4]; 67.4 nM (active) and 53.5 nM (active) and 11.7 nM (active) in [5]; 213 nM (active) and 190 nM (active) and 46.5 nM (active) in [19]. The Potency in assay [14] was 841 nM (active) and inactive; in assay [9], 0.0425 µM (active); in assay [13] it was 531 nM (active) and 163 nM (active). The Potency result in [6], in assay [7], in assay [11], in assay [15] and in [10] was “inactive” in each case. Besides, the outcome in assay [8] was inactive.
As for `N#CSCSC#N`, the Potency is 22.4 µM (active) and 21.7 µM (active) in assay [1]; 5.57 µM (active) and 1.21 µM (active) in assay [2]; 1.98 µM (active) and 1.91 µM (active) in assay [3]; 3.51 µM (active) and 1.52 µM (active) in assay [4]; 22.4 µM (active) and 24.3 µM (active) in assay [5]; 62.5 µM (active) and 60.5 µM (active) in assay [6]. Besides, the Potency is 55.7 µM (active) and 60.5 µM (active) in [14]; 2.79 µM (active) and 4.28 µM (active) in assay [7]; 1.98 µM (active) and 2.15 µM (active) in assay [11]; 14 µM (active) and 17.1 µM (active) in the assay with Aromatase (Homo sapiens). Besides, the Potency entry in assay [9] and in [10] was “inactive” each time.
As for `COc1cc(N)c(Cl)cc1C(=O)NC1CN2CCC1CC2` (configuration not stated), the Potency result in [1], in assay [2], in assay [3], in [4], in assay [5] and in assay [6] was “inactive” each time. For the same compound, the Potency result (in assay [7]; in assay [9]; in assay [10]; in the assay with Aromatase (Homo sapiens)) was “inactive” each time. In addition, the outcome in [8] was inactive.
For `COc1ccc(/C(=C/C(=O)N2CCOCC2)c2ccc(Cl)cc2)cc1OC`, the Potency result in assay [1], in [5], in [19], in assay [16], in assay [6] and in assay [7] was “inactive” each time. The Potency result (in [11]; in [9]; in assay [10]; with Aromatase (Homo sapiens)) was “inactive” throughout. The Potency in assay [2] is 24.3 µM (active); in assay [3] it was 30.6 µM (active); in assay [4] it was 30.6 µM (active); in [14], 30.6 µM (active). Besides, in [8], the result was inactive.
